Measurements published in PubChem BioAssay.
Active and inactive are the calls of the source. Unless noted, the rule behind the calls is not given here.

How the values were obtained:
[1] = compounds binding Alexa647 anti-His antibody – biochemical, small-molecule microarray, 635 nm fluorescence, artefact control for SMM control protein annotation, primary screen (AID 1128); conditions: higher = more signal;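 note: score merges feature fluorescence with signal-to-noise for each printed compound spot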
[2] = system: Human papillomavirus type 1a E7 protein (residues 1-88); assay: HPV1a E7 small-molecule binders, primary screen, biochemical, small-molecule microarray, residues 1-88, 635 nm (AID 1129); conditions: small-molecule microarray binding, fluorescence 635 nm; higher = more signal
[3] = target: Focal adhesion kinase 1 (Homo sapiens) (UniProt Q05397); assay: PTK2 protein binding on printed compound slides – biochemical, small-molecule microarray, 635/667 nm fluorescence, BSA, DTT, primary screen (AID 1130); conditions: 635 nm fluorescence, higher = more signal;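 note: composite of spot emission at 667 nm and signal to noise over triplicate slides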
[4] = system: Fibrinogen (Alexa647-labelled); assay: Alexa647-fibrinogen binding to printed small molecules – biochemical, small-molecule microarray, 635/667 nm fluorescence, artefact control for SMM control-protein annotation, profiling panel (AID 1131); conditions: fibrinogen-A647 binding fluorescence, higher = more signal;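 note: z-score merges 667 nm fluorescence with per-spot signal-to-noise over triplicate slides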
[5] = target: Follistatin (Homo sapiens) (UniProt P19883); assay: FST protein binding to printed compounds – biochemical, small-molecule microarray, 635/667 nm fluorescence, primary screen (AID 1132); conditions: 635 nm fluorescence, higher = more signal
[6] = target: Fibroblast growth factor 2 (Homo sapiens) (UniProt P09038); assay: basic fibroblast growth factor binding to printed compounds – biochemical, small-molecule microarray, 635/667 nm fluorescence, primary screen (AID 1133); conditions: FGF2, fluorescence 635/667, higher = more signal
[7] = JC-1 mitochondrial potential readout, lung cancer cells – cell-based, A549, JC-1 fluorescence, basal, 24 h, 100 nL, profiling panel (AID 1138); conditions: higher = more signal;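 note: A549 lung adenocarcinoma cells under basal conditions with no added stimulus; test concentration not given here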
Lefty1 = Lefty1 protein binding to printed compounds – biochemical, small-molecule microarray, 635/667 nm fluorescence, primary screen (AID 1139); conditions: fluorescence 635/667, higher = more signal
[8] = system: wheat germ agglutinin (Triticum aestivum), Alexa647-labelled; assay: Alexa647-WGA lectin binding to printed small molecules – biochemical, small-molecule microarray, 635/667 nm fluorescence, artefact control for SMM control-protein annotation, profiling panel (AID 1140); conditions: WGA-A647 binding, 635 nm fluorescence, higher = more signal;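 note: score merges 667 nm feature emission with signal to noise over triplicate slides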
[9] = target: Luciferin 4-monooxygenase (Photinus pyralis) (UniProt P08659); assay: inhibition of purified Photinus pyralis luciferase – biochemical, luminescence, purified enzyme, 2006 set, primary screen (AID 1141); conditions: purified firefly luciferase, SteadyGlo luminescence, 30 min; higher = more signal, called active from +8 up or from −8 down;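 note: cell-free assay with purified firefly luciferase at 100 ng per well in PBS; test concentration not given here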
[10] = system: Wnt5a (protein binding on small-molecule microarray); assay: small molecules binding Wnt5a protein – biophysical, small-molecule microarray, 635/667 nm fluorescence, primary screen (AID 1142); conditions: 635 nm fluorescence, higher = more signal;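 note: fluorescence read at 667 nm with signal to noise per printed feature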
[11] = ATP-based viability of Huh7 replicon cells – cell-based, CellTiter-Glo luminescence, basal, 48 h, cytotoxicity control for HCV replication inhibitor project, primary screen (AID 1143); conditions: higher = more signal, called active from +8 up or from −8 down;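 note: Huh7 hepatoma cells carrying a hepatitis C replication reporter with no stimulus; test concentration not given here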
[12] = Pseudomonas biofilm growth suppression – PAO1 strain, BacTiter-Glo luminescence, LB-PBS, primary screen (AID 1144); conditions: P. aeruginosa PAO1 biofilm, 12 h, higher = more signal
[13] = basal CRE-LacZ reporter activity in PC12 – cell-based, unstimulated, primary screen (AID 1145); conditions: no forskolin, luminescence, 4.5 h, higher = more signal, called active from +8 up or from −8 down
[14] = forskolin-driven CRE-LacZ activity in PC12 – cell-based, CRE-LacZ reporter, forskolin-stimulated, primary screen (AID 1146); conditions: luminescence, 4.5 h, higher = more signal, called active from +8 up or from −8 down;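 note: PC12 cells with 6xCRE LacZ reporter stimulated by forskolin 10 µM; beta-galactosidase reporter signal reflecting CREB driven transcription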
[15] = target: Streptavidin (Streptomyces avidinii) (UniProt P22629); assay: compounds binding control protein streptavidin – biophysical, small-molecule microarray, 635/667 nm fluorescence, artefact control for SMM compound annotation, primary screen (AID 1147); conditions: higher = more signal;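 note: signal reflects streptavidin binding to arrayed compounds as a control protein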
[16] = probe aInhba binding on compound microarray – biochemical, small-molecule microarray, 635/667 nm fluorescence, primary screen (AID 1148); conditions: higher = more signal;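 note: score merges 667nm spot fluorescence with signal-to-noise for antibody binding to printed compounds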
Torsin-1A (Homo sapiens) [17] = target: Torsin-1A (Homo sapiens) (UniProt O14656); assay: TOR1A wild-type binding on microarray – cell lysate, small-molecule microarray, lysate, 635/667 nm, primary screen (AID 1149); conditions: COS7 hTOR1A-WT lysate, 635 nm fluorescence, higher = more signal
Torsin-1A (Homo sapiens) [18] = target: Torsin-1A (Homo sapiens) (UniProt O14656); assay: torsin A mutant lysate binding on microarrays – cell lysate, small-molecule microarray, COS7 lysate, 635/667 nm fluorescence, primary screen (AID 1150); conditions: COS7 hTOR1A mutant lysate, 635 nm fluorescence, higher = more signal;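 note: score pools 667 nm emission and signal to noise measuring lysate protein binding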
[19] = system: Sonic hedgehog protein (Shh); assay: Sonic hedgehog microarray binding compounds – biochemical, small-molecule microarray, 635/667 nm fluorescence, primary screen (AID 1151); conditions: 635 nm fluorescence, higher = more signal;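 note: Shh protein binding to compounds spotted on small-molecule microarray slides; score combines spot fluorescence intensity with signal-to-noise across triplicate slides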

Sequence of Luciferin 4-monooxygenase (Photinus pyralis) (P08659 whole entry, looked up): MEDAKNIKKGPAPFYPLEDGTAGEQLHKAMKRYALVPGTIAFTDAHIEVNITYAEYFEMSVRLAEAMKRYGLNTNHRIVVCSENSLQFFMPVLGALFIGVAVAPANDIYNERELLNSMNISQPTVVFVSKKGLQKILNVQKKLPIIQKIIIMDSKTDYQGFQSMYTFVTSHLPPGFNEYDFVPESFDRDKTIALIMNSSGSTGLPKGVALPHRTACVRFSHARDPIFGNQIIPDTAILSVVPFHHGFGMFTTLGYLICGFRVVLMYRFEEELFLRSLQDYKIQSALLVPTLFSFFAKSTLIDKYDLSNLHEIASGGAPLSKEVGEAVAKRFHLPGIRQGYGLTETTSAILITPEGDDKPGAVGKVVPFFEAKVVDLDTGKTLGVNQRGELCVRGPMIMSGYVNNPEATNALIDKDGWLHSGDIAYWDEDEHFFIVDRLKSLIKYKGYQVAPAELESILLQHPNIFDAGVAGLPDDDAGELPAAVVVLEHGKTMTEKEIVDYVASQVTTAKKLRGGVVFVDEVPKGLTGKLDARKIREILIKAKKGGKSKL
Sequence of Torsin-1A (Homo sapiens) (O14656 whole entry, looked up): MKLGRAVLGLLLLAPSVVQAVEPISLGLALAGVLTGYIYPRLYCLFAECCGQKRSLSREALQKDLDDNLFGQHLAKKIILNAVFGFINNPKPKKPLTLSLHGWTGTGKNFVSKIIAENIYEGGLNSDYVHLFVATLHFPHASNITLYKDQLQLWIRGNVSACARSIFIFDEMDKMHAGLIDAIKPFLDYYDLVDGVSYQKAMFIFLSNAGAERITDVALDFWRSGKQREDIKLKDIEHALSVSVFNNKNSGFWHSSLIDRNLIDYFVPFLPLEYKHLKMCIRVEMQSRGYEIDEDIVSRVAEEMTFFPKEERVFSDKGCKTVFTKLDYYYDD
Sequence of Follistatin (Homo sapiens) (P19883 whole entry, looked up): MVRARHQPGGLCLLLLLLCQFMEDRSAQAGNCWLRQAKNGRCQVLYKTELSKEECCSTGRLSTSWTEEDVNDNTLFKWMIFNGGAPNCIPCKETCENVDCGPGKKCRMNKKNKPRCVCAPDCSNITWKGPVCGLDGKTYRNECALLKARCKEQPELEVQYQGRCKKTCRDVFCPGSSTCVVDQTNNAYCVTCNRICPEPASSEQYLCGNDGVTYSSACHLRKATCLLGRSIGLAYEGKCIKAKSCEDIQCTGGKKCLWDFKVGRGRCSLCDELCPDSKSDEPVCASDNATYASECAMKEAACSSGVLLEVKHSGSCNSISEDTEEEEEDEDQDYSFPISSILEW
Sequence of Fibroblast growth factor 2 (Homo sapiens) (P09038 whole entry, looked up): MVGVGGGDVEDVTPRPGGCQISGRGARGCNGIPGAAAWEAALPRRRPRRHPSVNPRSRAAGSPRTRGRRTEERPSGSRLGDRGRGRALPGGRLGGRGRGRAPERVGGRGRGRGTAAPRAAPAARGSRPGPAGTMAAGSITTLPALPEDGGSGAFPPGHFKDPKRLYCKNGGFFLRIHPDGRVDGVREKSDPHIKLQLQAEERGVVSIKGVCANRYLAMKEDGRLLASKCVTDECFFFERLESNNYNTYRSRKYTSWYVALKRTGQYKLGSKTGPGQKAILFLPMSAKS
Sequence of Focal adhesion kinase 1 (Homo sapiens) (Q05397 whole entry, looked up): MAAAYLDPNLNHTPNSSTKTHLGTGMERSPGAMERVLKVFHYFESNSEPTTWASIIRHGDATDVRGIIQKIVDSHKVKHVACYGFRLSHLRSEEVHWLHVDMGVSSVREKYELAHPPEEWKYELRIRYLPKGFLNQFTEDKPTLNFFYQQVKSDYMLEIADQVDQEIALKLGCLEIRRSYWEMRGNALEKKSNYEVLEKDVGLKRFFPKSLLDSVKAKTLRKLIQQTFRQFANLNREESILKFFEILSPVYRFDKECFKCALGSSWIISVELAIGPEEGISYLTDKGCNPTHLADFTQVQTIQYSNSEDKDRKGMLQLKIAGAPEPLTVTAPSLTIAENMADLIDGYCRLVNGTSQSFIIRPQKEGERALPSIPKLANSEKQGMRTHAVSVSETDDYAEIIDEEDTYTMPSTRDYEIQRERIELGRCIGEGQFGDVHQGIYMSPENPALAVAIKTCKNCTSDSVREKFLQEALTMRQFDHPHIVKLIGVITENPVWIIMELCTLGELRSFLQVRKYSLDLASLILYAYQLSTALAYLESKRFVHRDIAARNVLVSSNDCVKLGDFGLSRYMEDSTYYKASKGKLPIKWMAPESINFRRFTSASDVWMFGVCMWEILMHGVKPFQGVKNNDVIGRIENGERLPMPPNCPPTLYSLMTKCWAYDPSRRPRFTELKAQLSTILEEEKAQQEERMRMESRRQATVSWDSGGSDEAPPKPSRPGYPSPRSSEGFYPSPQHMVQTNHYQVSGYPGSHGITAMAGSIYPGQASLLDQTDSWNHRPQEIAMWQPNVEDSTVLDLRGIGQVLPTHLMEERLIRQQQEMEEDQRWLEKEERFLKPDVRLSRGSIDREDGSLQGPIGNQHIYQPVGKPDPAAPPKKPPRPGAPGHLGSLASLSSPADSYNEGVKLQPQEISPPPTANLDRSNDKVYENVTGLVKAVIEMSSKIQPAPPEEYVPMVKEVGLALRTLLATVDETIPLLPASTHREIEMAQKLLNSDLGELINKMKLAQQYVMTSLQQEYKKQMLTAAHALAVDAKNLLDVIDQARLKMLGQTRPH
Sequence of Streptavidin (Streptomyces avidinii) (P22629 whole entry, looked up): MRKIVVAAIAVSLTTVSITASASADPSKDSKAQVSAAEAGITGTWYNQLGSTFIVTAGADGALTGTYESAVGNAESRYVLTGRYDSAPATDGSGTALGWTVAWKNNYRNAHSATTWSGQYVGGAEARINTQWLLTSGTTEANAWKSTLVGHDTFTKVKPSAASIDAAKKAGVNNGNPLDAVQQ

Structure (SMILES)	composite z-score [1]	composite z-score [2]	composite z-score [3]	composite z-score [4]	composite z-score [5]	composite z-score [6]	z-score [7]	composite z-score (Lefty1)	composite z-score [8]	z-score [9]	composite z-score [10]	z-score [11]	z-score [12]	z-score [13]	z-score [14]	composite z-score [15]	composite z-score [16]	composite z-score (Torsin-1A (Homo sapiens) [17])	composite z-score (Torsin-1A (Homo sapiens) [18])	composite z-score [19]
COCCCNC(=O)[C@@]1(Sc2ccc(C)cc2)CC(=O)N(C2Cc3ccccc3C2)[C@@H]1c1ccc(CO)cc1I	-0.961	-1.01	-1.01	-1.07	-1.01	-1.19	0.314	-1.68	-0.0708	0.553 (inactive)	-0.572	-0.712 (inactive)	-0.141 (inactive)	0.0909 (inactive)	0.555 (inactive)	-0.962	-0.157	-0.475	-1.29	-0.59
NC(=O)N1C(=O)C2C(C1=O)C1C=C(CCCO)C2C(c2cccs2)N1Cc1cc2c(cc1Br)OCO2 (stereo not given)	2.23	-0.212	1.67	0.87	0.192	-0.681	0.707	0.574	0.851	-0.062 (inactive)	-0.25	-0.477 (inactive)	-0.584 (inactive)	0.424 (inactive)	-0.298 (inactive)	1.13	-0.0983	-0.164	0.279	0.0313
C=CC[C@H](OC(=O)Nc1ccc(OC)cc1)c1ccc(O)c2ccccc12	1.15	1.16	0.531	0.305	1.3	1.64	-1.43	0.907	0.616	-6.26 (inactive)	0.49	-4.26 (inactive)	-1.4 (inactive)	0.935 (inactive)	5.57 (inactive)	0.855	0.0275	0.51	0.696	1.66
C=C(/C(=C/C[C@@H](OC(=O)c1ccncc1)c1ccccc1OCCO)c1cc(C(=O)OC)ccc1OC)C(C)C	0.0652	1.2	0.378	-0.325	0.64	0.806	3.35	0.782	0.986	-1.47 (inactive)	0.449	-2.43 (inactive)	0.128 (inactive)	22.5 (active)	-0.267 (inactive)	0.187	0.0498	0.438	1.29	0.698
COC1(C)CN(Cc2ccccc2Br)[C@H](/C=C/c2ccccc2)[C@H](Cc2ccccc2)O1 (stereo not given in full)	0.258	-0.561	0.106	-0.291	-0.598	-0.375	0.267	0.0787	0.0565	-0.238 (inactive)	-0.243	-0.391 (inactive)	-0.198 (inactive)	1.93 (inactive)	0.874 (inactive)	-0.332	-0.0719	-0.558	0.357	-0.191
